Not all results are given here.
aSyn 5UTR act: Activators via SNCA 5'UTR binding, MLPCN. alpha-synuclein 5'UTR reporter, activators screen. activity score, % (tested at 7.5 µM), hits read low. actives 7.1% (n = 300,000). AID 1814; in the data active = activity score below about -60%
* hit, by the source's call.

SMILES	aSyn 5UTR act
CC(C)C[C@@H](CSc1ccccc1)N1CCN(CC(C)C)CCC1=O	-175.1*
COc1cc(CNC(=O)c2cccc(COc3ccc(Cl)cc3)c2)cc(OC)c1	-76.9*
Cc1ccc(S(=O)(=O)CCC(=O)N(CCN2CCOCC2)c2nc3ccccc3s2)cc1	-75.3*
COc1cc2c(cc1NC(=O)COC(=O)C(CCSC)NC(=O)c1ccccc1Cl)oc1ccccc12 (centres undefined)	-135.7*
CSc1ccccc1NC(=O)Nc1ccc(Cl)cc1	-189.8*
Nc1c(C(=O)Nc2ccccc2F)sc2nc(-c3cccnc3)ccc12	-88.1*
O=C(Nc1nnc(-c2cccs2)s1)C1CC1	-89.2*
COc1ccc(OCC(=O)C2CC2)c(C#N)c1	-77.7*
CC1CCN(C(=O)CCc2nnc(-c3ccccc3)o2)CC1	-106.3*
O=c1[nH]cccc1-c1nc2ccccc2[nH]1	-131.7*
OCCCN=c1cc(-c2ccccc2)oc2ccc(Cl)cc12	-440.1*
CCCN1CCC(=O)N([C@H](CSc2ccc(Br)cc2)c2ccccc2)CC1	-120.2*
O=C1NC(=Nc2ccccc2)S/C1=C\c1cccn1-c1ccccc1	-388.2*
Brc1ccc2oc(-c3ccn[nH]3)cc2c1	-175.0*
Cc1csc(NC(=O)c2cccnc2Cl)n1	-76.5*
Cc1ccc(N=Cc2c(O)ccc3ccccc23)cc1F	-111.4*
O=C(Nc1cc([N+](=O)[O-])ccc1F)c1cccs1	-70.3*
O=C(Nc1ccccn1)c1cc(-c2cccnc2)nc2ccc(Br)cc12	62.1
CCCCOC(=O)Nc1nnc(C(C)C)s1	-127.4*
CC(C)c1ccc(/C=C(\c2nc3ccccc3[nH]2)S(=O)(=O)c2ccccc2)cc1	-80.9*
CC(=O)Oc1ccc(-c2cc3ccccc3oc2=O)cc1	-134.8*
COc1ccc(OCC(=O)Nc2ccccc2O)cc1	-160.1*
CN(C)c1ccc(C2Nc3cccc4cccc(c34)N2)cc1	-94.1*
Clc1ccc(-c2ccc(CNCC3CCCO3)o2)cc1 (centres undefined)	-67.4*
CN(C)CCN(C(=O)c1ccc2ccccc2c1)c1nc2cc3c(cc2s1)OCCO3	-74.5*
SMILES	aSyn 5UTR act
Cc1ccccc1-c1nnc(-c2ccc(Cl)cc2)o1	-234.1*
N#C/C(=C\c1ccco1)c1nc2ccccc2s1	-308.6*
O=C(c1ccccc1)N1CCN(CC#Cc2ccccc2)CC1	-65.5*
Oc1c(N=NC(=S)Nc2ccccc2F)c2ccccc2n1Cc1ccccc1Cl	86.8
O=C(/C=C/c1ccccc1Cl)c1ccc(O)cc1	-359.6*
COc1cc2ccccc2cc1C(=O)Nc1ccc(CN2CCOCC2)cc1	-112.2*
CCOC(=O)C1CCN(C(=O)/C=C/c2cccs2)CC1	-69.6*
CCC(=O)NNc1nc2c(C)cc(C)cc2s1	-63.2*
CCc1ccc(NC(=O)c2cnn3ccccc23)cc1	77.9
COc1ccc(OC)c(S(=O)(=O)ON2C(=O)c3ccccc3C2=O)c1	-90.3*
CCc1ccccc1NC(=O)c1cnc2scc(C)n2c1=O	-98.8*
N/C(Cc1cccs1)=N\OC(=O)COc1ccccc1	-77.3*
CC(C)(C)c1ccc(-n2ncc3c2CCCC3NC(=O)c2cnccn2)cc1 (centres undefined)	-67.8*
O=C1CCCCC1Sc1nnc(Nc2ccccc2)s1 (centres undefined)	-126.8*
Cc1ccc(-c2cc(C(=O)Nc3nn[nH]n3)c3ccccc3n2)cc1	-69.0*
c1ccc(Oc2nc(-c3ccccn3)nc3ccccc23)cc1	-63.7*
Clc1ccc(-c2cnc3n2CCC3)cc1	-103.1*
Cc1nnc(NC(=O)c2ccc3ccccc3n2)s1	-151.9*
COc1cc(NC(=O)C(C)C)ccc1NC(=O)c1ccco1	-92.1*
CC(C)(C)c1ccc(OCC(O)CN2CCOCC2)cc1 (centres undefined)	-119.5*
Oc1ccc(Nc2ncnc3c2oc2ccccc23)cc1	-116.0*
COc1ccccc1NC(=O)Nc1ccc2c(c1)OCCO2	-131.3*
COc1ccccc1N(Cc1ccccc1)S(=O)(=O)c1cccc(C(=O)Nc2ccc(C(C)=O)cc2)c1	-87.6*
O=C1COc2ccc(OCc3ccc(F)cc3)cc21	-99.8*
COc1cccc(CSc2nc3ccccc3cc2C=O)c1	71.0
SMILES	aSyn 5UTR act
Cc1nc(-c2ccc(NC(=O)CC(C)C)cc2)cs1	-143.3*
COC(=O)c1ccc(C(=O)NC(=S)Nc2nc3c(s2)CCCC3)cc1	-66.1*
COc1ccc(CNC(=O)c2ccc(C(C)C)cc2)cc1	-181.1*
C=C1C(=O)C=C[C@]2(C)C[C@@H]3OC(=O)[C@](C)(O)[C@H]3C[C@@H]12	-526.8*
COC(=O)C(=Cc1ccccc1[N+](=O)[O-])C(=O)OC	-239.8*
Cn1nc(-c2ccccn2)nc2c(=O)n(C)c(=O)nc1-2	93.6
O=C(/C(=C(\[O-])c1ccccc1)[n+]1ccc2ccccc2c1)c1ccc(Cl)cc1	-62.6*
Cc1[nH]c2ccccc2c1C(=O)CSc1nc2ccccc2c(=O)n1CCCN1CCOCC1	-66.9*
COc1ccc2sc3ccccc3c(=O)c2c1	-169.7*
CCC(C)(C)c1ccc(OCCCC[n+]2cccc(C)c2C)c(C(C)(C)CC)c1	100.8
O=C(COC(=O)c1cccs1)Nc1nc(-c2ccccc2)cs1	-90.4*
S=C(NCCc1ccccc1)NN=C1CCCCCC1	-159.2*
COc1ccccc1Cn1c(/C=C/c2ccccc2)nc2ccccc21	-110.8*
CCNC(=O)NC(=O)COC(=O)c1ccccc1SCC(=O)NC(=O)NCC	-121.6*
COc1ccc(-n2c(C)nc3c(cnn3-c3ccc(C)c(C)c3)c2=O)cc1	-84.9*
Cc1ccc(-c2nc(C#N)c(NCc3ccco3)o2)cc1	-145.1*
O=C(NC(=S)Nc1ccc(N2CCCCC2)cc1)c1cccs1	-103.8*
Cn1cccc1/C=C1\Cc2ccccc2C1=O	-141.6*
Cn1ccsc1=NC(=O)c1ccc(Cl)c([N+](=O)[O-])c1	-117.1*
COc1ccc(OC)c(-c2cc(C(=O)Nc3cccc(Cl)c3)no2)c1	-67.9*
CCOc1ccc(C(=O)c2cccs2)cc1	-182.5*
O=C(Cc1nc2ccccc2[nH]1)c1ccc([N+](=O)[O-])cc1	-89.8*
NC(=O)c1ccccc1Nc1nc2nc3ccccc3c(=O)n2cc1Br	-82.7*
Cn1c(SCc2ccccc2F)nnc1-c1ccccn1	-123.3*
O=C(NC1CCCC1)c1cc2c(ccc3ccccc32)o1	-202.3*
SMILES	aSyn 5UTR act
Cc1nc(-c2cccc(N)c2)cs1	-63.2*
COc1ccc(NC(=O)CSc2ccccc2)c(OC)c1	-100.5*
N#C/C(=C\c1ccc(OCC(N)=O)cc1)c1ccccc1	-153.9*
COc1ccccc1/C=C/C(=O)NCCc1ccccn1	-91.7*
Fc1cc(Br)ccc1COc1ccc(-c2nnco2)cc1	-133.2*
CCOc1cc(CNc2ccc3c(c2)OCCO3)cc(Br)c1OCC	97.4
O=C(Cn1nnc(-c2ccccc2)n1)N1CCCCC1	-70.3*
Cn1c(=O)c(/C=C/c2ccccc2)nc2ccccc21	-290.8*
O=C(Nc1cccc(F)c1)c1ccc2c(c1)OCO2	-149.0*
Cc1ccc(NC(=O)/C=C/c2cccs2)c([N+](=O)[O-])c1	-160.7*
CCCCc1noc2c1/C(=N\O)CC(c1ccccc1)C2 (centres undefined)	-77.5*
COc1ccc(C(=O)N/C(N)=N/c2nc3ccccc3o2)cc1	-215.9*
Cc1nc2ccc(NC(=O)c3cc(Cl)ccn3)cc2s1	-74.0*
Cc1cccc(-c2nc3ccccc3c(=O)[nH]2)c1	-110.7*
COc1ccccc1C1=NC(c2ccc(C)cc2)N=C1C (centres undefined)	-77.8*
Cc1cc(C)n(-c2ccc(C(=O)Nc3sccc3C(N)=O)cc2)n1	-139.1*
CC(=O)Nc1nc(-c2ccc3c(c2)CCO3)cs1	-124.6*
C(C#CCCCCCCCCC[n+]1ccccc1)#CCCCCCCCCC[n+]1ccccc1	73.3

High-throughput results deposited in PubChem by Broad Institute.
